Each structure is given as a SMILES string. Compounds without any hit were thinned out: in the full panel of roughly 79,000, 15% have a hit. Values without a mark were called inactive. Activity calls are given as the source filed them. No stated cut-off is given here; in the data, active means growth inhibition above about 70%; inactive means the rest.

The nature of test [1]: NCI Yeast Anticancer Drug Screen. Data for the rad50 strain (AID 155).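 Further: 0% = growth of vehicle-only cultures of the same strain.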 The settings on record: S. cerevisiae rad50 strain growth inhibition; at 50.0 µM; hits give high values. The procedure, abridged: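 Yeast carrying a defined DNA repair defect were exposed to test compounds, and growth was compared with vehicle-treated controls to give percent inhibition.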
A short description of test [2]: NCI Yeast Anticancer Drug Screen. Data for the mec2-1 strain (AID 157). The following applies: S. cerevisiae mec2-1 strain, at 50.0 µM, hits give high values. The procedure, abridged:
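Using mec2-1 yeast: add compound, measure growth, express inhibition versus vehicle-treated cultures.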

Test [3] is described as follows: NCI Yeast Anticancer Drug Screen. Data for the sgs1 mgt1 strain (AID 161).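 Further: 0% = growth of cultures given vehicle only.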 The following applies: S. cerevisiae sgs1 mgt1 strain, at 50.0 µM, hits give high values. An outline of the steps:
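This yeast growth screen uses a strain with defined DNA-repair lesions; compound-treated growth is compared with vehicle-treated growth.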

The nature of test [4]: NCI Yeast Anticancer Drug Screen. Data for the cln2 rad14 strain (AID 165).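 Further: 0% = growth equal to vehicle treated cultures.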 The following applies: S. cerevisiae cln2 rad14 strain, at 50.0 µM, hits give high values. An outline of the steps:
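Yeast strain cln2 rad14, bearing defects in cell cycle control and DNA repair, serves as the test system; values reflect growth inhibition compared with vehicle.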

A short description of test [5]: NCI Yeast Anticancer Drug Screen. Data for the bub3 strain (AID 167). The settings on record: S. cerevisiae bub3 mutant strain, at 50.0 µM, hits give high values. The procedure, abridged:
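Compounds were applied to a genetically altered yeast strain carrying a cell-cycle control defect. Growth inhibition was scored against vehicle-treated controls.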

Test [6] can be described thus: NCI Yeast Anticancer Drug Screen. Data for the mlh1 rad18 strain (AID 175). The settings on record: S. cerevisiae mlh1 rad18 strain growth inhibition; at 50.0 µM; hits give high values. The procedure, abridged: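 Steps: expose repair-defective yeast to compound; measure growth; express inhibition against vehicle-treated controls.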

Turning to `C=CC(=O)OCCC#N`, the growth inhibition was 9% in test [1]; 18.8% in test [2]; 1.3% in test [3]; 2.8% in test [4]; 15.1% in test [5]; 5.45% in test [6].
On to `Cc1ccc(C(=O)Nc2ccc(S(=O)(=O)O)c3cc(S(=O)(=O)O)cc(S(=O)(=O)O)c23)cc1N`, for which the growth inhibition is -28.1% in test [1]; -7.05% in test [2]; -54.5% in test [3]; 1.7% in test [4]; -13.2% in test [5]; -28.2% in test [6].
Turning to `COC(=O)C(C(=O)C(=O)Nc1cccc([N+](=O)[O-])c1)c1nc2ccc([N+](=O)[O-])cc2[nH]c1=O` (stereo unspecified), the growth inhibition in test [1] was 37.6%; in test [2], 17.6%; in test [3], -10.2%; in test [4], -37.8%; in test [5], 9.2%; in test [6], 46.5%.
Turning to `FC(F)(F)c1ccc(C=NC23CC4CC(CC(C4)C2)C3)cc1`, the growth inhibition was -8.85% in test [1]; -9% in test [2]; -16.2% in test [3]; -27.1% in test [4]; -18.9% in test [5]; -30.9% in test [6].
For the compound `O=C(NC12CC3CC(CC(C3)C1)C2)C(=O)c1c[nH]c2ccccc12`, the growth inhibition is 8.5% in test [1]; 14.2% in test [2]; 8.1% in test [3]; 24.6% in test [4]; 23.6% in test [5]; 11.4% in test [6].
On to `CNCc1ccccc1[N+](=O)[O-]`, for which the growth inhibition was 6.75% in test [1]; -3.95% in test [2]; -3.9% in test [3]; -9.95% in test [4]; 3.7% in test [5]; -0.3% in test [6].
In the case of `CCCCOC(=O)NC`, the growth inhibition was 44.6% in test [1]; -6.7% in test [2]; 12.8% in test [3]; -15.9% in test [4]; 7.85% in test [5]; 22.2% in test [6].
With `O=C(NC1CCCCC1)OCc1c(COC(=O)NC2CCCCC2)c2cccn2c2c1cnn2-c1ccccc1`, the growth inhibition was 3.7% in test [1]; 3.4% in test [2]; -27.6% in test [3]; 3.1% in test [4]; -2.95% in test [5]; 19.1% in test [6].
With `Cc1ccc(NC(=S)NC(Cc2ccccc2)c2ccccc2)cc1` (stereo unspecified), the growth inhibition in test [1] was 78.8% (active); in test [2], 79.2% (active); in test [3], -1.05%; in test [4], 78.5% (active); in test [5] it was 90% (active); in test [6], 85.2% (active).
Regarding `CC(=O)C1=C2CCC3C(CCC4CC(O)CCC43C)C2CC1` (stereo unspecified), the growth inhibition in test [1] was -3.95%; in test [2], -3.35%; in test [3] it was 10.9%; in test [4], -9.45%; in test [5], -8%; in test [6], 11.2%.
For `S=C(Nc1ccc(I)cc1)SCc1ccc2c(c1)OCO2`, the growth inhibition is 32.5% in test [1]; 14.4% in test [2]; 25.5% in test [3]; 32.2% in test [4]; -3.65% in test [5]; 23.8% in test [6].
`CCN(CC)CCCNc1c2ccccc2nc2ccccc12`: the growth inhibition in test [1] is 13.7%; in test [2], 22.8%; in test [3], 9.2%; in test [4], 51.6%; in test [5], -8.1%; in test [6], 7%.
Take `Nc1nc(Cl)c2nc(Cl)n(C3OC(CO)C(O)C3O)c2n1` (stereo unspecified): the growth inhibition in test [1] is -7.1%; in test [2] it was 1.75%; in test [3], -8.7%; in test [4], -16%; in test [5] it was 4.5%; in test [6], -4.25%.
`O=C(O)c1cccc(F)c1C(=O)c1ccc2ccccc2c1`: the growth inhibition was -13.7% in test [1]; 4.15% in test [2]; -12.8% in test [3]; -15.2% in test [4]; -22.1% in test [5]; -9.7% in test [6].
On to `CC(C)=NOCCC#N`, for which the growth inhibition in test [1] is 22.5%; in test [2], -0.05%; in test [3], -4.8%; in test [4], -16.6%; in test [5] it was 8.35%; in test [6], -14.3%.
For `BrCCC1(CCBr)CCCCC1`, the growth inhibition was 54% in test [1]; 39.4% in test [2]; 44.6% in test [3]; 24.9% in test [4]; 48.6% in test [5]; 57.8% in test [6].
With `O=C1CN(CN2CCOCC2)C(=O)CN1CN1CCOCC1`, the growth inhibition in test [1] was 39.3%; in test [2], 19.1%; in test [3], 44%; in test [4] it was 18.6%; in test [5], 36.2%; in test [6] it was 32.9%.
For the compound `CCc1ccccc1NC(=O)C(=O)C(C(=O)c1ccc(OC)cc1)c1ccc(OC)cc1` (stereo unspecified), the growth inhibition in test [1] is 19%; in test [2], 11.9%; in test [3], 5.4%; in test [4] it was 16.4%; in test [5], 4.45%; in test [6], 9.05%.
As for `CC(=O)OC1CC2C=CC1C2` (stereo unspecified), the growth inhibition was -3.55% in test [1]; -3.8% in test [2]; 3.6% in test [3]; 1.65% in test [4]; 15.4% in test [5]; -7.7% in test [6].
Take `Cn1c(=O)[nH]c2c(c1=O)CCCS2`: the growth inhibition in test [1] is 3.75%; in test [2], 6.4%; in test [3], 20.4%; in test [4] it was 0.65%; in test [5], -19.6%; in test [6], -10.1%.
As for `CC1CCC(NC2=NCCO2)C(C)C1` (stereo unspecified), the growth inhibition in test [1] is -20.4%; in test [2] it was 0.4%; in test [3], -3.85%; in test [4], -29.4%; in test [5], -14.1%; in test [6] it was -3.35%.
`CCOC(=O)NC(C#N)=C(Cl)Cl`: the growth inhibition in test [1] was 37.5%; in test [2], 47%; in test [3], 49%; in test [4], 14.1%; in test [5], 38.5%; in test [6], 43.6%.
In the case of `Cc1ccc(S(=O)(=O)N2CCSCCSCCSCCN(S(=O)(=O)c3ccc(C)cc3)CC2)cc1`, the growth inhibition in test [1] was 7.05%; in test [2] it was -0.8%; in test [3], 4.25%; in test [4], 15.6%; in test [5], -4.1%; in test [6], 23.1%.
Regarding `Cc1cc2c(cc1C)NC(=O)C(NC(=O)c1ccc(Cl)cc1)C=N2` (stereo unspecified), the growth inhibition was -0.55% in test [1]; 15.6% in test [2]; 15.1% in test [3]; -27.4% in test [4]; 5.95% in test [5]; 2.95% in test [6].
For `O=C1OC(C2OC(=O)C(=O)C2C(=O)c2ccccc2Cl)C(C(=O)c2ccccc2Cl)C1=O` (stereo unspecified), the growth inhibition is 58.4% in test [1]; 23.9% in test [2]; 49.5% in test [3]; 19.1% in test [4]; 7.15% in test [5]; 53.5% in test [6].
With `COc1cc(CCC(C)=O)ccc1OC(=O)c1c(-c2c(F)cccc2Cl)noc1C`, the growth inhibition in test [1] is 1.85%; in test [2] it was -12.2%; in test [3], 14.3%; in test [4], 19.3%; in test [5], 10.3%; in test [6], 3.5%.
For `CC(C)/C=N\n1c(N)c(C#N)c(C#N)c1C(C)C`, the growth inhibition is -4.9% in test [1]; -5.2% in test [2]; -37% in test [3]; 5.95% in test [4]; -52.8% in test [5]; -33.6% in test [6].
Turning to `CCOC(=O)NC`, the growth inhibition in test [1] was 14.4%; in test [2], 1.6%; in test [3], -19.6%; in test [4], 3.85%; in test [5], -1%; in test [6], 9.8%.
As for `CC[P+]1(c2ccccc2)[C@@H](C)CC[C@@H]1C`, the growth inhibition in test [1] is 15.1%; in test [2], 7.45%; in test [3], 12.6%; in test [4], 8.1%; in test [5] it was 3.75%; in test [6], 37.7%.
For the compound `CC[n+]1ccc2cc(OC)c(OC)cc2c1Cc1ccc(OC)c(OC)c1`, the growth inhibition in test [1] is -18%; in test [2], -5.55%; in test [3] it was -5.85%; in test [4] it was -34%; in test [5], -1.2%; in test [6] it was -16.1%.
`CCCCCCC(=O)/C=C/c1ccc(OCc2ccccc2)c(OCc2ccccc2)c1`: the growth inhibition is 33.9% in test [1]; -2.6% in test [2]; 18.5% in test [3]; 23.9% in test [4]; -2.15% in test [5]; 16.1% in test [6].
As for `O=C(O)CCSSCCC(=O)O`, the growth inhibition was 7.25% in test [1]; 6.5% in test [2]; 10.8% in test [3]; -1.65% in test [4]; -4.1% in test [5]; 10.8% in test [6].
For `COc1cc(/C=C2\C=Nc3ccccc32)ccc1O`, the growth inhibition in test [1] is 27.8%; in test [2] it was 23.9%; in test [3] it was 38%; in test [4] it was 20.3%; in test [5], 40.3%; in test [6], 35.7%.
For the compound `NC(=O)Cc1[nH]ccc1C(=O)O`, the growth inhibition is 9.4% in test [1]; -9.75% in test [2]; -0.05% in test [3]; -18.6% in test [4]; -4.15% in test [5]; 12.1% in test [6].
For the compound `CN(C)CCNC(=O)C(C)(C)Oc1ccc(C(=O)c2ccc(Cl)cc2)cc1Cl`, the growth inhibition is -1.55% in test [1]; 6.1% in test [2]; -18.1% in test [3]; -21.6% in test [4]; -30.8% in test [5]; 40.2% in test [6].
Take `CC(C)(C)c1ccc(C(C)(C)C)c(=O)[nH]1`: the growth inhibition in test [1] is -32.1%; in test [2] it was -19.1%; in test [3], -12.3%; in test [4], -41.5%; in test [5], -6.1%; in test [6] it was 5.65%.
As to `CN(C)CCN(C)CC(C)(C)C(=O)/C=C/c1ccccc1`, the growth inhibition is -26% in test [1]; 2.55% in test [2]; -21.6% in test [3]; -5.95% in test [4]; -7.15% in test [5]; -15.4% in test [6].
With `Cc1nn(C(=O)CC(=O)Nc2ccccc2Cl)c(C)c1N=Nc1ccccc1F`, the growth inhibition is -13.7% in test [1]; 4% in test [2]; -27.6% in test [3]; 21.9% in test [4]; 2.7% in test [5]; -14.6% in test [6].
As to `O=C1C2C3CC4C5CC(C1C53)C42` (stereo unspecified), the growth inhibition in test [1] is 4.85%; in test [2], -7.45%; in test [3], 3.35%; in test [4], 5.05%; in test [5] it was -5.4%; in test [6] it was 1.7%.
As to `O=S(=O)(O)CCCCCO`, the growth inhibition is -6.45% in test [1]; -18.7% in test [2]; -15.7% in test [3]; -46.8% in test [4]; -2.85% in test [5]; -9.95% in test [6].
As for `N#Cc1c(-c2ccccc2)c(C#N)c(=S)n(C2OCC(O)C(O)C2O)c1N` (stereo unspecified), the growth inhibition in test [1] was -23.6%; in test [2], -2.2%; in test [3], -10%; in test [4], -38.5%; in test [5] it was 3.05%; in test [6], -15.1%.

These data come from PubChem BioAssay (NCI).
